# PubChem BioAssay
# Assay: mitochondrial membrane potential change in A549 cells, profiling panel, cell-based, JC-1 fluorescence, basal, 24 h, 100 nL (AID 1138);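 further: A549 lung adenocarcinoma cells under basal conditions with no added stimulus; test concentration not given here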
# Settings: higher = more signal
row,SMILES,z-score
1,COc1ccc(CCN2C(=O)[C@@]3(c4ccc([N+](=O)[O-])cc4)CC(=O)N(CC45CC6CC(CC(C6)C4)C5)[C@@H]3c3ccc(CO)cc32)cc1,1.15
2,C=CCN1C(=O)[C@@]2(Cc3ccccc3)N=C(c3ccc(OCCCO)cc3)O[C@H]2c2ccccc21,-0.993
3,CN1CCC(CCCO)=CC1C1CC1 (configuration not stated),0.949
4,CC(C)N1CC=CC23O[C@@H]4/C=C\CCCOC(=O)C4[C@H]2C(=O)N(CCCCCO)[C@@H]3C1=O (some centres not stated),3.68
5,COCCOC(=O)N1C(=O)[C@@]2(c3cc(C#CCC(C(=O)OC)C(=O)OC)ccc31)[C@H](C(=O)N1CCN(c3ncccn3)CC1)[C@H]1C(=O)O[C@H](c3ccccc3)[C@H](c3ccccc3)N1[C@@H]2c1ccc(O)cc1,1.95
6,CCC(=O)[C@]12O[C@@]3([C@@H]4C(=O)OCC[C@@H]41)N(Cc1ccccc1)C(C)=C(C(=O)OC)[C@@H](c1ccccc1)N3C2=O,1.27
7,COC(=O)[C@@]1(Cc2ccc(OC)cc2)[C@H]2c3cc(C(=O)N(C)C)n(Cc4ccc(C)c(F)c4F)c3C[C@H]2CN1C(=O)c1ccccc1,0.0287
8,COc1cc(CO)cc(I)c1O[C@H]1C=C(C(=O)NCCO)C[C@@H](NCCc2c[nH]c3ccccc23)[C@@H]1O,0.898
9,Cc1ccc(N2C(=O)c3ccccc3[C@](C)(C(=O)O)[C@@H]2c2ccc(CO)cc2)nc1,1.08
10,COC(=O)[C@@]1(Cc2ccccc2)[C@H]2c3cc(C(=O)N4CCCC4)n(CCN4CNCC4=O)c3C[C@H]2CN1C(=O)c1ccccc1,0.791
11,CO[C@@H]1COC(=O)[C@H](C)NC(=O)CC=C[C@@H](C)[C@H](OC)COC(=O)[C@H](C)NC(=O)CC=C[C@H]1C,1.64
12,C=C(COC)/C(=C/C[C@@H](OC(C)=O)c1cccc(OCCO)c1)c1cc(C(=O)OC)ccc1OC,1.37
13,CCOC(=O)C[C@H]1[C@H](OC(=O)c2ccccc2-c2ccccc2)[C@@H](NC(=O)c2ccc(-c3ccccc3)cc2)c2cc(OCCCO)ccc2N1C(=O)Cc1ccc(OC)cc1,0.78
14,[N-]=[N+]=NCc1ccccc1C[C@]1(C(=O)N2CCCCC2)N=C(c2ccc(OCCCO)cc2)O[C@H]1c1ccccc1CN=[N+]=[N-],-0.0989
15,CO[C@H]1COC(=O)[C@@H](OCc2ccccc2)C=C[C@H](C)[C@@H](OC)COC(=O)[C@H](OCc2ccccc2)C=C[C@@H]1C,1.99
16,COCCOC(=O)N1C(=O)[C@@]2(c3cc(C#CCNC(N)=O)ccc31)[C@H](c1ccc(OCCO)cc1)N1[C@H](c3ccccc3)[C@H](c3ccccc3)OC(=O)[C@H]1[C@@H]2C(=O)Nc1nc2ccccc2s1,-2.32
17,CCOC(=O)C1=CC[C@@H](c2ccc(-c3ccc(OCc4ccccc4)cc3)c(OC)c2)N(S(=O)(=O)c2ccc(C)cc2)[C@H]1c1ccccc1,1.63
18,Cc1ccc(S[C@]2(C(=O)O)CC(=O)N(Cc3ccccc3)[C@@H]2c2ccc(CO)cc2)cc1,1.31
19,Cc1ccc(S[C@]2(C(=O)NC(C)C)CC(=O)N(Cc3cc(C(F)(F)F)cc(C(F)(F)F)c3)[C@@H]2c2ccc(CO)cc2I)cc1,0.598
20,CO[C@@H]1COC(=O)[C@H](COCc2ccccc2)NC(=O)CC=C[C@@H](C)[C@H](OC)COC(=O)[C@H](COCc2ccccc2)NC(=O)CC=C[C@H]1C,0.952
21,CCC1=C2CN(Cc3ccccc3Br)[C@@H]([C@@H](O)Cc3ccccc3)C2C=CCC1 (some centres not stated),-0.7
22,COCCOC(=O)N1C(=O)[C@@]2(c3cc(C#CCC(C(=O)OC)C(=O)OC)ccc31)[C@H](c1ccccc1OCCO)N1[C@H](c3ccccc3)[C@H](c3ccccc3)OC(=O)[C@H]1[C@@H]2C(=O)N1CCCCCCC1,-0.729
23,CO[C@@H]1COC(=O)[C@@H]2CCCN2C(=O)CC=C[C@@H](C)[C@H](OC)COC(=O)[C@@H]2CCCN2C(=O)CC=C[C@H]1C,1.01
24,C=C(COC)/C(=C/C[C@H](OC(C)=O)c1ccc(OCCO)cc1)c1cnc2ccccc2c1,1.8
25,CC(=O)Nc1ccc([C@H]2[C@H](C)CC[C@H]3C(=O)N4[C@@H](CC[C@@H](C)[C@@H]4c4ccc(NC(C)=O)cc4)C(=O)N32)cc1,0.673
26,CN(C)CCCC[C@@H]1NC(=O)[C@@H]2C[C@H](C(=O)O)[C@H](c3ccc(O)cc3)N2C1=O,-0.0467
27,C[C@@H]1CC[C@H]2C(=O)N3[C@@H](CC[C@@H](C)[C@@H]3c3cccc(N4CCOCC4)c3)C(=O)N2[C@H]1c1cccc(Br)c1,2.96
